Data as given in PubChem BioAssay AID588342 (National Center for Advancing Translational Sciences (NCATS), 2011).
The whole screen tested about 360,000 compounds, of which about 25,000 (6.9%) were called active. About 9% were inconclusive and are not listed. For the sample, actives were picked, then their nearest neighbours and some compounds at random. Unmarked numbers belong to inactive results. Calls come from the whole dose curve; as a rule, active = well fitted inhibition curve with a large enough effect; inconclusive = small, poorly fitted or top-dose-only effect; inactive = flat fitted curve, though single readings scatter.

Molecular target: Luciferin 4-monooxygenase (Photinus pyralis) (UniProt P08659)
Assay: qHTS profiling assay for firefly luciferase inhibitor/activator using purifed enzyme and Km concentrations of substrates (counterscreen for miR-21 project); note: nearly all actives have a fitted effect of over 55% in size;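 for activity change, negative = inhibition: plate controls were vehicle for no effect and reference inhibitor for full effect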
Conditions: purified FLuc, luminescence inhibition; series mostly up to 57.5 µM; activity change, negative = inhibition: at the top concentration
Procedure, shortened: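 Biochemical qHTS of compounds, final roughly 60 µM downward over six points, against 10 nM purified firefly luciferase using Km concentrations of substrates (10 uM D-luciferin, 10 uM ATP) in Tris acetate pH 7.5 buffer; luminescence output.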
Potency is the fitted concentration of half-maximal effect.

Sequence of Luciferin 4-monooxygenase (Photinus pyralis) (P08659 whole entry, looked up): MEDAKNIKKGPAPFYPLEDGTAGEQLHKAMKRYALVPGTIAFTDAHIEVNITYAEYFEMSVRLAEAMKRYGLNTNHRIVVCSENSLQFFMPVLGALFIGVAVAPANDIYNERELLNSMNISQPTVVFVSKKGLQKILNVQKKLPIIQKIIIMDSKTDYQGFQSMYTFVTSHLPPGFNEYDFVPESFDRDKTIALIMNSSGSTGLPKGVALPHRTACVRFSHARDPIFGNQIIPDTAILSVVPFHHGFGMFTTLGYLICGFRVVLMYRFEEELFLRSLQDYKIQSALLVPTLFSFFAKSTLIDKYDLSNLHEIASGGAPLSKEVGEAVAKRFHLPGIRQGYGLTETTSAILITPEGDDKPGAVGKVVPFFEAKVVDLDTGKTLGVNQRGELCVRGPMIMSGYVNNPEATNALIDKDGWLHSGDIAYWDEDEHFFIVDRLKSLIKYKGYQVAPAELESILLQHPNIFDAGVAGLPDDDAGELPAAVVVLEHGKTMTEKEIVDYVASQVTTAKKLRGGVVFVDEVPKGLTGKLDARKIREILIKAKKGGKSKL

Compared with CC(=O)Oc1cccc(C(=O)Nc2ccccc2NC(=O)c2cccc(OC(C)=O)c2)c1, COc1ccc(C2COC(=O)C2=N)c(NC(=O)c2ccccc2)c1 (stereo not given) is higher in “activity change, negative = inhibition” value: -0.563% for the first, 4.01% for the second.

First: COc1ccc(C(=O)Nc2ccc(N3CCC(C)CC3)cc2)cc1Br
Second: COc1cc2ccccc2cc1C(=O)Nc1ccc(N2CCOCC2)cc1
The “activity change, negative = inhibition” value of the first is lower: -1.07% for the first, 7.87% for the second.

First: Cc1ccccc1C(=O)NC(=S)Nc1ccc(N2CCN(C(=O)c3ccccc3)CC2)cc1
Second: Cc1ccccc1C(=O)N1CCN(c2ccc(NC(=O)c3cccs3)cc2)CC1
The “activity change, negative = inhibition” value of the first is higher: 2.99% for the first, -1.16% for the second.

Going from CC(=O)Nc1ccc(S(=O)(=O)N2CCN(c3ccccc3)CC2)cc1 to O=C(Nc1ccc(S(=O)(=O)N2CCc3ccccc3C2)cc1)c1ccccc1, the “activity change, negative = inhibition” value rises from -1.03% to 0.419%.

First: COc1cccc(C(=O)Nc2ccc(N3CCN(C(=O)c4ccco4)CC3)cc2)c1
Second: COc1ccccc1N1CCN(C(=O)C2Cc3ccccc3CN2C(=O)c2ccco2)CC1 (stereo not given)
The “activity change, negative = inhibition” value of the first is lower: -3% for the first, 3.04% for the second.

Compared with O=C(Cn1ccc(=O)[nH]c1=O)Nc1ccc(C(=O)O)c(O)c1, Cc1ccc(NC(=O)C(C)OC(=O)Cc2c[nH]c3ccccc23)cc1S(=O)(=O)N1CCOCC1 (stereo not given) is higher in “activity change, negative = inhibition” value: -4.38% for the first, -1.54% for the second.

Compared with CC(=O)c1ccc(NC(=O)CSc2nc(-c3ccccc3F)nc3c2c(=O)n(C)c(=O)n3C)cc1, CCOc1ccc(NC(=O)c2cn(C3CCCCC3)c(=O)c3c2c2ccccc2n3C)cc1 is lower in “activity change, negative = inhibition” value: 4.57% for the first, 0.366% for the second.

First: CC(=O)N1c2ccc(S(=O)(=O)N(C)CC(=O)N(C)Cc3ccccc3)cc2CC1C (stereo not given)
Second: Cc1cccc(NS(=O)(=O)c2ccc(C)c(C(=O)NCC(c3ccccc3)N(C)C)c2)c1 (stereo not given)
The “activity change, negative = inhibition” value of the first is higher: 4.32% for the first, -0.184% for the second.

First: CCCCn1c(SCc2ncc(-c3ccccc3)o2)nc2cc(S(N)(=O)=O)ccc21
Second: CCn1c(CN2CCC(C)CC2)nc2cc(NC(=O)c3ccccc3[N+](=O)[O-])ccc21
The “activity change, negative = inhibition” value of the first is lower: -17.5% for the first, 5.45% for the second.

Going from Cc1oc2ccc(O)c(CN3CCCCC3)c2c1C(=O)Nc1cccc(C(F)(F)F)c1 to O=C(NC(=O)c1ccccc1N1CCCCC1)Nc1ccc(Br)cc1, the “activity change, negative = inhibition” value falls from -0.279% to -6.23%.

Going from COc1ccc(CCNC(=O)CCCCn2c(=O)c3ccccc3n(Cc3ccccc3C)c2=O)cc1OC to O=C(NC1CCN(Cc2ccccc2)CC1)c1ccc(Cn2c(=O)c3ccccc3n(Cc3cccc(F)c3)c2=O)cc1, the “activity change, negative = inhibition” value falls from -1.31% to -5.59%.

Compared with CCNC(=O)Cn1nc(C)n2c(cc3c(OC)cccc32)c1=O, COc1ccc2c(c1)c(N1CCCC1=O)c(C(=O)Nc1ccccc1C(F)(F)F)n2C is higher in “activity change, negative = inhibition” value: -2.16% for the first, -1.46% for the second.

First: CCOc1ccc(S(=O)(=O)Nc2nccs2)cc1
Second: CCOc1ccc(N(CC)C(=O)C2CCN(S(=O)(=O)c3cccc4nonc34)CC2)cc1
The “activity change, negative = inhibition” value of the first is lower: -0.677% for the first, 5.23% for the second.

Going from O=C(CN1C(=O)COc2ccc(Cl)cc21)Nc1ccc(N2CCOCC2)cc1 to O=C(Nc1ccc(N2CCOCC2)c(Cl)c1)c1ccc(S(=O)(=O)N2CCOCC2)cc1, the “activity change, negative = inhibition” value rises from -0.823% to 2.53%.

Going from NS(=O)(=O)c1ccc(NC(=O)C(=O)Nc2ccc3nc4n(c(=O)c3c2)CCCCC4)cc1 to CCCCN(CC)C(=S)Nc1ccc2nc3n(c(=O)c2c1)CCCCC3, the “activity change, negative = inhibition” value rises from 1.12% to 3.88%.

Going from COC(=O)c1ccc(N2CCOCC2)c(NC(=O)c2ccc3c(c2)OCCO3)c1 to Cn1c(=O)cc(OCC(=O)N2CCN(c3ccccc3)CC2)c2ccccc21, the “activity change, negative = inhibition” value rises from 0.934% to 1.2%.

First: COc1ccc2c(Sc3ccc(C)cc3)c(C(=O)NC(C)c3ccccc3)[nH]c2c1 (stereo not given)
Second: COc1ccc(C(=O)C[n+]2ccc(C)cc2)cc1
The “activity change, negative = inhibition” value of the first is lower: 3.3% for the first, 8.37% for the second.

First: CC(C)Cn1c(=O)c2ccccc2n2c(CCC(=O)N3CCN(c4cccc(Cl)c4)CC3)nnc12
Second: O=C(c1ccccc1)N1CCC(CC2CC(c3ccc(Cl)cc3)=NO2)(C(=O)NCC2CCCCC2)CC1 (stereo not given)
The “activity change, negative = inhibition” value of the first is higher: 4.18% for the first, -0.0551% for the second.

Going from O=C(NCCOc1cccnc1)c1ccc(OC2CCN(Cc3ccccn3)CC2)cc1 to CCOc1ccc(NC(=O)c2c(NCc3cccc(OC)c3OC)sc3c2CCC3)cc1, the “activity change, negative = inhibition” value rises from -1.59% to 2.55%.

Compared with CC(OC(=O)c1ccc(NS(=O)(=O)c2ccc3[nH]c(=O)[nH]c3c2)cc1)C(=O)Nc1cccc(Cl)c1Cl (stereo not given), CCOc1ccc(NC(=O)CN(C)C(=O)Cc2sc(C)nc2-c2ccc(F)cc2)cc1OCC is lower in “activity change, negative = inhibition” value: 2.36% for the first, 1.86% for the second.

Going from O=C1CC(c2ccc(F)cc2F)c2cc3c(cc2N1)OCO3 (stereo not given) to Cc1nnc2n1N=C(c1ccc3c(c1)NC(=O)CO3)CS2, the “activity change, negative = inhibition” value rises from -7.02% to -2.33%.

With O=C(Nc1ccc(C(=O)O)c(O)c1)c1ccccc1 the Potency was 15.1 µM (active).
In the case of COc1cccc(C(=O)Nc2cc3c(cc2Br)OCCCO3)c1, the Potency is reported as 4.78 µM (active).
COc1cccc(C(=O)Nc2ccc(N3CCCC3)cc2)c1 was tested, and the Potency was 4.26 µM (active).
In the case of CN1CCN(c2ccc(NC(=O)c3ccccc3)cc2)CC1, the Potency is reported as 10.7 µM (active).
With COc1cccc(C(=O)Nc2ccc3nc4n(c(=O)c3c2)CCCCC4)c1 the Potency was 16.9 µM (active).
In the case of CN1CCN(c2ccc(NC(=O)c3ccc4c(c3)OCCO4)cc2Cl)CC1, the Potency is reported as 4.78 µM (active).
For CN1CCN(c2ccc(NC(=O)c3cc(Cl)c4c(c3)OCCO4)cc2)CC1, the Potency was 10.7 µM (active).
With Cc1ccccc1C(=O)Nc1ccc(N2CCCCCC2)cc1 the Potency was 10.7 µM (active).
